High-throughput results as filed in PubChem BioAssay.
Most compounds without a hit are left out; they make up all but 7.7% or so of the library.
TbPYK inhibitor = inhibitors of Trypanosoma brucei pyruvate kinase | Q57TT1 | TbPYK enzyme, Kinase-Glo Plus ATP luminescence, 45 min | Potency, µM (titrated, usually from 76.8 µM), usual class: inhibitors | hit rate 0.12% among 410,000 | AID 624173; also: nearly all actives have a fitted effect of over 50% in size
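Screened from lowest to highest concentration, compounds were pinned into TbPYK/substrate mixtures, and ADP (130 uM final) was added. Plates sat at room temperature for 45 min prior to Kinase-Glo Plus detection by luminescence.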
FBPA Giardia inh = blocks Giardia fructose-bisphosphate aldolase activity. A8B2U2. purified Giardia FBPA. Potency, µM (titrated, usually from 59.6 µM), usual class: inhibitors. hit rate 0.71% among 290,000. AID 2451; also: nearly all actives have a fitted effect of over 55% in size
Target sequence (A8B2U2 whole entry, looked up): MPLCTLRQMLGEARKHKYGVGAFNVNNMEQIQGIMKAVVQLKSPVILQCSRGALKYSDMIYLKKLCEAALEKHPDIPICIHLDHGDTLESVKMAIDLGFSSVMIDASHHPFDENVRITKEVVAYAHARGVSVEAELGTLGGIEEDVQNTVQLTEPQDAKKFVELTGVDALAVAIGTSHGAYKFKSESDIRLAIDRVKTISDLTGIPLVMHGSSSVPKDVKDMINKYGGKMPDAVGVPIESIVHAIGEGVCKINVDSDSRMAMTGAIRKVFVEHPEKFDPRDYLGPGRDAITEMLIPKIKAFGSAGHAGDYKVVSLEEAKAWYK
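Giardia FBPA (40 nM reagent) was preincubated 10 min at RT with compound (up to 57.5 uM final), then substrate plus GAPDH/TPI/NAD/arsenate coupling system with diaphorase/resazurin was added; resorufin fluorescence (525/598 nm) was read after 20 min.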
FMDV inh = blocks foot and mouth disease virus; FMDV antiviral cell-based qHTS; Potency, µM (top dose mostly 57.9 µM), actives largely listed as inhibitors; hit rate 1.2% among 410,000; AID 1159524; calls by dose curve; tested in HEK293T cells; also: read-out not given here; nearly all actives have a fitted effect of over 45% in size
HCMV antiviral = inhibitors of human cytomegalovirus; HFF cells, HCMV-luciferase reporter, 72 h; stronger effect = lower value; activity change, negative = inhibition, % at 57.5 µM; hit rate 4.5% among 410,000; AID 1259415; in the data active = activity change below about -60%; inconclusive = no clear call, values can overlap the other calls; inactive = above about -39%
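HFF cells seeded 16 h at 37C, treated with compounds, infected with luciferase-reporter HCMV at MOI 1 PFU/cell; luciferase read at 72 h post infection, normalized to buffer-only and Salinomycin controls.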
Sm TGR inh = inhibitors of Schistosoma mansoni thioredoxin glutathione reductase; Q962Y6; purified TGR, DTNB reduction, TNB absorbance 405 nm; Potency, µM (highest dose often 114 µM), actives largely listed as inhibitors; hit rate 3% among 360,000; AID 485364; also: nearly all actives have a fitted effect of over 60% in size
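TGR 20 nM + NADPH 100 uM (dispensed conc.), cpd preinc 15 min RT; start with NADPH (500 uM addition) then DTNB (15 mM addition). Kinetic TNB absorbance, 405 nm filter. Four-parameter Hill fit across titration.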
RE007 growth inh = less growth of the S. pombe RE007 Vpr strain; S. pombe RE007 Vpr strain, BacTiter-Glo ATP luminescence, 24 h; Potency, µM (titrated, usually from 92.2 µM), actives largely listed as inhibitors; hit rate 0.21% among 360,000; AID 651644; active = well fitted falling curve with a large enough effect; inconclusive = small, poorly fitted or top-dose-only effect; inactive = no such curve, though single readings can be large or run the other way; also: nearly all actives have a fitted effect of over 50% in size
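Fission yeast RE007 carrying one integrated HIV-1 vpr copy, seeded at OD 0.01 in PMG+AL medium with 23 nL pinned compound. Grown 24 h at 30 degrees; viability read by BacTiter-Glo luminescence after 5 min.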
Hits are given with their value; 0 = inactive; ? = inconclusive; - = no result given; ! = not active in a repeat; [ ] = another dose, or the depositor's remark. Unless noted, calls follow the shape of the dose curve; as a rule, active = well fitted curve in the direction sought with a large enough effect; inconclusive = small, poorly fitted or top-dose-only effect, or another doubt; inactive = no such curve, though single readings can be large; an effect the other way counts as inactive or inconclusive.

SMILES	TbPYK inhibitor	FBPA Giardia inh	FMDV inh	HCMV antiviral	Sm TGR inh	RE007 growth inh
NCCC[C@@H](CC(=O)N[C@@H]1CCCC[C@H]1C(=O)N[C@H](CC(=O)N[C@@H](CCC(=O)O)CC(=O)O)Cc1ccccc1)NC(=O)C[C@H](Cc1c[nH]c2ccccc12)NC(=O)[C@@H]1CNCC[C@H]1N	-	0	-	-	-	-
CCN(c1ccccc1)S(=O)(=O)c1nnc(NC(=O)COc2ccccc2F)s1	0	-	0	0	0	-
COc1cccc(C(=O)OCC(=O)NCCCc2ccccc2)c1	0	0	0	0	79µM	0
COc1cccc(Cn2c(=O)c(-c3cn(C)c4ccccc34)nc3cnc(N4CCNCC4)nc32)c1	-	0	0	-	-	-
CC1(C)CC(=O)C(N=Nc2ccc(C(F)(F)F)cc2[N+](=O)[O-])=C(O)C1	0	0	0	0	3.98µM	0
COc1ccc(CCNc2ncnc3c2c(-c2ccccc2)cn3-c2cccc(Cl)c2)cc1OC	0	-	25.1µM	0	0	-
O=C(NCc1ccccc1)C(=O)Nc1c2c(nn1-c1ccccc1)CSC2	0	-	0	0	0	-
COc1ccc(N(CC(=O)N2CCN(c3cccc(Cl)c3)CC2)S(=O)(=O)c2c(C)noc2C)cc1	0	-	0	-67.2!	0	0
COc1ccc(/C=N/NC(=O)CCOc2ccccc2C)cc1OC	0	0	0	-79	0	0
O=C1NC(=Nc2cccc(O)c2)S/C1=C\c1cccnc1	0	0	0	?	8.9µM	0
COc1ccc(NC(=O)NCCc2c[nH]c3ccccc23)c(OC)c1	0	0	0	0	0	0
COc1ccc(OC)c(CCNC(=O)Cn2nc(C)c3c(C)n(-c4ccc(C)cc4)nc3c2=O)c1	0	0	?	-92	0	0
Cn1cc(CNCc2ccc(OC(F)(F)F)cc2)c(-c2ccc3c(c2)OCCO3)n1	0	0	?	-81	0	0
CN(C)c1ccc(/C=C/c2ccc3ccccc3[n+]2C)cc1	?	0	?	-99	0	-
CCOC(=O)COc1ccc(S(=O)(=O)NCc2ccco2)cc1	0	0	0	0	50µM	0
COc1ccc(/C=N\NC(=O)c2ccc(F)cc2)cc1COc1ccccc1C(N)=O	0	-	?	0	28µM	0
COc1cccc(/C=C2\SC(=O)N(CC(=O)NC3C=CS(=O)(=O)C3)C2=O)c1 (stereo not given)	0	-	0	-69	0	0
COC(=O)c1ccc(NC(=O)c2cccc(C)c2)cc1	0	0	0	0	89.1µM	0
CNC(=S)N(CCc1cccc(C)c1)Cc1cc2cc(OC)c(OC)cc2[nH]c1=O	0	0	0	0	0	-
COc1cccc(NC(=O)Cn2nc3c4ccccc4n(Cc4cccc(F)c4)cc-3c2=O)c1	0	-	0	0	0	-
Clc1ccc2c(N/N=C/c3ccccc3Br)ccnc2c1	0	0	0	-64	0	0
COc1ccc(C2=Nn3c(nnc3-c3ccccc3F)SC2)cc1OC1CCCC1	0	-	0	-75	-	-
CCOc1ccc(CCNC(=O)c2cc3c(-c4cccc(OC)c4)nn(C)c3s2)cc1OCC	0	-	?	-62.8	0	-
CCOc1ccc(C(=O)NCC(c2ccc3c(c2)OCO3)N2CCN(c3ccccc3F)CC2)cc1 (stereo not given)	0	-	0	0	0	-
O=C(NC1CCCCC1)N1CC(=O)N2[C@H](CO)[C@@H](c3ccc(Br)cc3)[C@@H]2C1	-	-	-	0	-	-
SMILES	TbPYK inhibitor	FBPA Giardia inh	FMDV inh	HCMV antiviral	Sm TGR inh	RE007 growth inh
Cc1ccc(/C=N/n2c(-c3ccccc3)n[nH]c2=S)cc1	?	0	0	0	0	0
CN1CCN(C(c2ccc(Cl)cc2Cl)c2sc3nc(-c4ccco4)nn3c2O)CC1 (stereo not given)	0	-	0	0	0	-
COc1ccc(-c2nc(CS(=O)CC(=O)NC3CCCCC3C)c(C)o2)cc1OC (stereo not given)	0	-	0	0	28µM	0
C=CCN1C(=O)/C(=C\c2cccs2)C(C(=O)OC)=C1C	0	0	?	0	0	0
CCCN1C(=O)c2[nH]nc(-c3ccccc3O)c2C1c1ccc(OCc2ccccc2)c(OC)c1 (stereo not given)	0	-	?	-84	0	-
COc1ccc(-c2cn3nc(N4CCCC(C(=O)NCc5ccc(Cl)cc5)C4)sc3n2)cc1 (stereo not given)	0	-	0	0	0	-
NC1=NC(c2ccc(Br)cc2)n2c(nc3ccccc32)N1 (stereo not given)	0	0	0	?	0	0
O=C(O)c1ccccc1-c1noc(-c2ccccc2F)n1	-	-	-	-	0	-
COc1ccc(-c2cc(C)no2)cc1S(=O)(=O)N1CCN(c2cccc(C)c2)C(C)C1 (stereo not given)	0	-	?	-74	0	0
COc1ccc(-c2nc3c(-c4ccccc4)cnn3cc2C)cc1F	0	0	0	0	0	0
COc1ccc2c3c(c(=O)oc2c1)C1O[C@](c2ccsc2)(Cc2cc(C#N)ccc21)O3	-	0[12.9 µM]	-	-	6.31µM	-
Cc1ccc(-c2c[n+](CC(=O)OCc3ccccc3)c3n2CCC3)cc1	0	0	0	0	0	0
COc1cccc(-c2nn(C)c3sc(C(=O)NCc4ccc(C)o4)cc23)c1	0	0	0	0	8.91µM	0
Cc1c2cnn(-c3ccccc3)c(=O)c2c(C)n1CC(=O)N1CCN(c2ccc(F)cc2)CC1	0	-	?	0	0	-
N#Cc1ccc2c(c1)C[C@]1(c3ccsc3)Oc3c(c(=O)oc4ccc(F)cc34)C2O1	-	0[12.9 µM]	-	-	?	-
N#CC1=C(SCC(N)=O)NC2=C(C(=O)c3ccccc32)C1c1ccc(Cl)cc1 (stereo not given)	0	0	0	-60	?	0
C=CCN1C(=O)/C(=C/c2ccc3c(c2)CCCN3CCC)C(=O)NC1=S	?	?	32µM	0	8.9µM	0
Cc1nc2cnc(N3CCN(C)CC3)nc2n(C2CC2)c1=O	-	0	0	-	-	-
Cc1cc(S(=O)(=O)c2ccc([N+](=O)[O-])cn2)ccc1Br	0	-	8.91µM	-98.1	-	?
COc1ccc(OC)c(NC(=O)Cn2c(=O)n(-c3ccc(Cl)cc3)c(=O)c3c(C)c(C)sc32)c1	0	-	0	0	0	-
Cc1cccc2sc(N(CCN3CCOCC3)C(=O)CCS(=O)(=O)c3ccccc3)nc12	0	-	0	0	44.7µM	0
O=C(O)c1cc(Cl)c2c(c1)[C@@H]1C=CC[C@@H]1[C@H](c1ccc(S(=O)(=O)N3CCOCC3)cc1)N2	?	0	0	-	14µM	0
CCOC(=O)N1CCc2c(sc(NCc3ccc(OCC)cc3)c2C(=O)Nc2ccc(OC)cc2OC)C1	?	-	?	-80	0	-
O=C(NNc1ccnc2cc(Cl)ccc12)C1CCCCC1	0	0	?	-81.8	0	0
C(=N\Nc1nc2ccccc2s1)/c1ccccn1	0	?	3.5µM	-97	0	14µM
COc1ccc(C(=O)Nc2nc3n(n2)C(c2ccccc2)C=C(c2ccccc2)N3)cc1 (stereo not given)	0	-	0	0	3.2µM	-
CC1(C)Cc2nc3sc4c(SCC(=O)NCc5ccco5)ncnc4c3cc2CO1	0	0	0	0	12.6µM	0
Cc1ccc(N2C(N)=C(C#N)C(c3cccnc3)C3=C2CC(C)(C)CC3=O)cc1 (stereo not given)	0	0	?	?	39.8µM	0
CCn1c(C(=O)N2CCC(C(=O)N3CCN(c4cc(C)ccc4C)CC3)CC2)cc2sccc21	0	-	?	0	0	-
